Hit rate of the full screen: of about 65,000 compounds, about 2,100 (3.2%) showed an effect of 50% or more. The median lay at about -52%. For the sample, strong results were picked, then their nearest neighbours and some compounds at random.

This assay deals with Plasmodium falciparum. In words: Screen against P. falciparum Asexual Blood Stage (ABS), at 5uM. Type of assay: functional, Dd2. The conditions noted are these: tested at 5 uM.
Regarding `Cc1cccnc1N1CC2(CCN(Cc3cccnc3)C2)C1`, the INHIBITION is -50.1%. For the compound `c1cnc(N2CCC3(CN(CC4CCOC4)C3)C2)nc1` (centres undefined), the INHIBITION was found to be -15.6%. The result for `Cc1nnc(N2CCNCC2)c(C(N)=O)c1C` reads -11.3%. As for `COC(=O)c1ccc(C2SCC(=O)Nc3c2cnn3C2CCCC2)cc1` (centres undefined), the INHIBITION is reported as -86.9%. Then `CC(C)N(C)Cc1cncc2c1CCN(Cc1ccoc1)C2`, with -19.3%; and `O=C(N1CCOCC1)N1CCC2(CCNC2)C1` (centres undefined), with -12.3%. Consider `O=C1N(Cc2cccnc2)C[C@H]2CN(C3CCOCC3)CCN12`, for which the INHIBITION is -55.6%.

In the case of `O=C(Cc1ccsc1)N1CCN(CCOc2ccccc2)CC1`, the INHIBITION is 19.5%. Turning to `CN1CCC2(COCc3cnc(-c4ccccc4)nc32)C1` (centres undefined), the INHIBITION was -45%.

For the compound `c1cnc(N2C[C@H]3CCN(Cc4ccncc4)C[C@H]3C2)nc1`, the INHIBITION is reported as -82.6%. As to `Cc1noc(C)c1CN1CCO[C@H]2CN(Cc3cccnc3)C[C@H]21`, the INHIBITION was 0.607%. For the compound `CCc1ncc(C(=O)N2CC[C@H]3CC[C@@H](C2)N3C)cn1`, the INHIBITION is on record as -3.55%. With `Cc1nc(C(=O)N[C@H]2COC[C@@H]2N2CCCCC2)cs1`, the INHIBITION is recorded as -260%. `CNC(=O)[C@@]12CCO[C@@H]1CCN(Cc1c(C)noc1C)C2`: the INHIBITION was -74.2%.

Turning to `CC(C)c1noc(CN(Cc2cccnc2)C2CN3CCC2CC3)n1` (centres undefined), the INHIBITION was -90.3%. On to `COCCN1CCN(c2cccc(C)n2)Cc2ccc(C)nc21`, for which the INHIBITION came to -14.7%.

`CC(NCCc1nccn1Cc1ccccc1)c1ccsc1` (centres undefined): the INHIBITION worked out at 83.5%.

For the compound `Cc1ccc(CN(CCN(C)C)C(=O)Cc2cn3ccccc3n2)o1`, the INHIBITION was -67.1%. Turning to `NCC1(c2cccc(F)c2)CCOCC1`, the INHIBITION is recorded as 2.49%.

Take `Oc1cccc2ccc(CN3CCC4(CCNCC4)C3)nc12`: the INHIBITION was found to be 89.9%. With `Cc1nc(CC(=O)N2CCN(C(C)c3ccccc3F)CC2)cs1` (centres undefined), the INHIBITION is -60.5%. Take `CC(C)N1[C@H](CN(C)C)C[C@@H]2CN(c3ncc(F)cn3)CC[C@@H]21`: the INHIBITION is 25.4%. For the compound `Cc1cnc(N2CCC3(CC2)CN(Cc2cccs2)CCO3)nc1`, the INHIBITION is reported as -35.2%.

Take `CN(Cc1nc(C2CC2)no1)C(=O)CN1CC(c2ccccc2)CC1=O` (centres undefined): the INHIBITION is reported as -52.4%.

In the case of `O=C(CSc1ccccn1)N1CCN(CCO)[C@@H]2CS(=O)(=O)C[C@@H]21`, the INHIBITION was found to be -35.4%. `COc1ccc(C(=O)N2CCOC3(CNCCOC3)C2)c(OC)n1` (centres undefined): the INHIBITION is -97.3%. With `CCCN(Cc1cccnc1)C1CC(C)(C)NC(C)(C)C1`, the INHIBITION came out at 77.6%. On to `Cc1noc(C)c1CN1CCOC2(CCCN(c3nccs3)C2)C1` (centres undefined), for which the INHIBITION turned out to be -36.8%. With `CC(C)CNC(=O)N1CCOC2(CCNCC2)C1`, the INHIBITION is -53.6%.

Turning to `O=C(c1cccnc1)N1C[C@H]2CC[C@@H](C1)N(Cc1ncc[nH]1)C2`, the INHIBITION is -47.1%.

As for `COCCN1CC[C@H]2OCC[C@@H](C(=O)Nc3cccnc3)[C@@H]2C1`, the INHIBITION is -67.2%. As for `CN(C)[C@@H]1CN(C(=O)Cc2ccccc2)[C@@H]2CCCO[C@H]12`, the INHIBITION is on record as -9.86%. Then `O=C(Nc1cccnc1)[C@H]1C[C@H]2OCC[C@H]2N(CC2CC2)C1`, with -67.1%; and `COc1ccccc1CC(C)N(C)CCS(C)(=O)=O` (centres undefined), with 1.1%. `CN(C)Cc1cncc2c1CCN(Cc1ccoc1)C2`: the INHIBITION is reported as -67.1%. As for `Cc1cc(N2CCCN(CCc3ccccc3)CC2)ccn1`, the INHIBITION was 87%. Regarding `CC(C)C[C@H](N)COc1cccc(F)c1Oc1ccccc1`, the INHIBITION is given as 70.9%. Turning to `CC(C)C1CN(c2cccc(C#N)n2)CCCN1CC1CC1` (centres undefined), the INHIBITION stood at 84.3%. With `CN1CCc2nc3c(c(N)c2C1)CCCN3C`, the INHIBITION came to -7.55%. Consider `COCCC1(CNC(=O)Nc2ccnc(C)c2)CCCC1`, for which the INHIBITION is on record as 72.6%. Take `Cc1noc(C)c1CN1CCO[C@H]2CNC[C@H]21`: the INHIBITION is -38.6%. On to `COc1cccc(CNCc2cccc(Cl)c2)c1O`, for which the INHIBITION stood at 85.2%. For the compound `COCCN1C[C@H]2CCC[C@@H](CNc3ncccn3)[C@H]2C1`, the INHIBITION is 23.6%.

On to `CO[C@H]1CN(Cc2ccc(C)o2)[C@@H]2CCCO[C@H]12`, for which the INHIBITION is reported as 11.8%. Consider `CN1CC=C(c2noc(CCC(=O)N3CCCC3)n2)CC1`, for which the INHIBITION is -71.4%.

On to `CC(C)(C)c1cn(C[C@H]2CC3CCN2C[C@@H]3C(=O)N2CCOCC2)nn1` (some centres undefined), for which the INHIBITION was -111%. As for `CCOc1cccc(C(C)NC(=O)N2CCC3(CC2)OCCO3)c1` (centres undefined), the INHIBITION is -117%. Take `O=C(CN1CCN(C(=O)Cc2ccc3c(c2)OCCO3)CC1)NC1CC1`: the INHIBITION was -148%. For `Cc1sc2c(C3CCCN(C)C3)nc(C)n2c1C` (centres undefined), the INHIBITION is recorded as 42.7%.

Source of the values: ChEMBL document CHEMBL4513216, “Probing the Open Global Health Chemical Diversity Library for Multistage-Active Starting Points for Next-Generation Antimalarials” (ACS Infect Dis, 2020).
